Results: PubChem BioAssay (Tox21)
Values joined by “and” are separate entries in the source; they are usually repeats but may differ in a detail not shown here. Identical values can stand only once. Results filed as inconclusive are left out. Entries that show only a call come without a potency. A structure can be active in one record and inactive in another. Active and inactive are the calls of the source. Calls come from the whole dose curve; as a rule, active = well fitted curve in the direction sought with a large enough effect in the repeat runs; inconclusive = weak or mixed curves; inactive = no such curve, though single readings can be large; an effect the other way counts as inactive or inconclusive.

Assays:
[1] = A CellTox Green Cytotoxicity Assay to monitor cytotoxicity in HepG2 cells - 32 hour (AID 1224883); note: nearly all actives have a fitted effect of over 50% in size; note: potency is the fitted concentration of half-maximal effect
In short: (§1)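 Nonlytic assay: viable cells exclude the dye, so fluorescence scales with cell death. HepG2 at 600 cells/well, compounds added after 5 h, signal read across 40 h.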

[2] = A CellTox Green Cytotoxicity Assay to monitor cytotoxicity in HEK293 cells - 8 hour (AID 1224884); note: nearly all actives have a fitted effect of over 35% in size; note: potency is the fitted concentration of half-maximal effect
In short: (§2)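 Seeding of HEK293 cells together with cytotoxicity dye preceded a 5 h incubation at 37 C/5% CO2. Test compounds in DMSO were then added and fluorescence monitored across 40 h.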

[3] = qHTS RealTime-Glo MT Cell Viability Assay in HEK293 cells - 24 hour (AID 1224886); note: nearly all actives have a fitted effect of over 50% in size; note: potency is the fitted concentration of half-maximal effect
In short: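 Assay medium contained NanoLuc luciferase plus cell-permeant prosubstrate, added with HEK293 cells at 600 cells/well. After 5 h at 37 C/5% CO2 compounds were added; plates stayed at 37 C for 40 h with serial luminescence reads.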

[4] = qHTS RealTime-Glo MT Cell Viability Assay in HEK293 cells - 8 hour (AID 1224887); note: top concentration of the series differs between compounds; nearly all actives have a fitted effect of over 50% in size
In short: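 Tox21 screen in HEK293 using RealTime-Glo MT chemistry, with cells and reagent co-dispensed. Luminescence proportional to viable cell number was captured at intervals during 40 h compound exposure at 37 C.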

[5] = qHTS RealTime-Glo MT Cell Viability Assay in HepG2 cells - 0 hour (AID 1224889); note: nearly all actives have a fitted effect of over 50% in size
In short: (§3)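 qHTS, HepG2, 600 cells/well, RealTime-Glo (NanoLuc + prosubstrate) added with cells; 5 h preincubation; DMSO compound addition; 37 C; luminescence at 0/8/16/24/32/40 h.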

[6] = A CellTox Green Cytotoxicity Assay to monitor cytotoxicity in HepG2 cells - 8 hour (AID 1224890); note: nearly all actives have a fitted effect of over 45% in size; note: potency is the fitted concentration of half-maximal effect
In short: as §1

[7] = qHTS assay to identify small molecule antagonists of the estrogen receptor alpha (ER-alpha) signaling pathway using the BG1 cell line in the presence of 0.1 nM 17-beta-estradiol - cell viability counter screen (AID 1259241); note: nearly all actives have a fitted effect of over 40% in size
In short: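 VM7Luc4E2, 4,000 cells/well, phenol red-free medium + 10% charcoal-stripped FBS; 24 hr plating; cpd + 0.1 nM E2 final, 22 hr 37C/5% CO2; CellTiter-Fluor 30 min, fluorescence.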

[8] = A CellTox Green Cytotoxicity Assay to monitor cytotoxicity in HEK293 cells - 16 hour (AID 1224888); note: nearly all actives have a fitted effect of over 35% in size
In short: as §2

[9] = qHTS RealTime-Glo MT Cell Viability Assay in HepG2 cells - 16 hour (AID 1224885); note: nearly all actives have a fitted effect of over 50% in size
In short: as §3

Structure (SMILES)	Potency [1]	Potency [2]	Potency [3]	Potency [4]	Potency [5]	Potency [6]	Potency [7]	Potency [8]	Potency [9]
C=CC(=O)NC(C)(C)CS(=O)(=O)O	inactive and 24.5 µM (active)	inactive and 43.6 µM (active)	inactive	inactive	inactive	inactive and 38.9 µM (active)	inactive	–	–
COc1cc2c(c(OC)c1OC)-c1ccc(OC)c(=O)cc1[C@@H](NC(C)=O)CC2	60.9 µM (active) and inactive	inactive	inactive	inactive	inactive	inactive	inactive	inactive	–
CCCCCCCC(=O)OCC(O)CO (stereo not given)	inactive	inactive	–	inactive	inactive	inactive	inactive	inactive	inactive
CN/C(=C\[N+](=O)[O-])NCCSCc1ccc(CN(C)C)o1	inactive	inactive	–	–	inactive	inactive	inactive	inactive	inactive
CC(=O)c1ccc(S(=O)(=O)NC(=O)NC2CCCCC2)cc1	inactive	inactive	inactive	inactive	inactive	inactive	inactive	inactive	–
NC(N)=NC(N)=NCCc1ccccc1	inactive	inactive	–	inactive	inactive	inactive	inactive	inactive	inactive
Cc1cccc(Nc2cc(Cl)nc(SCC(=O)O)n2)c1C	inactive	inactive	inactive	inactive	inactive	inactive	inactive	inactive	–
NC(=O)c1ccc([N+](=O)[O-])cc1Cl	inactive	inactive	inactive	inactive	inactive	inactive	inactive	inactive	–
C#C[C@]1(O)CC[C@H]2[C@@H]3CCc4cc(O)ccc4[C@H]3CC[C@@]21C	21.7 µM (active) and 43.6 µM (active)	inactive	19.5 µM (active)	inactive	inactive	inactive	inactive	inactive	–
CN(C)C=O	inactive	inactive	–	–	inactive	inactive	inactive	inactive	inactive
OCCCc1ccccc1	inactive	inactive	inactive	–	inactive	inactive	inactive	inactive	inactive
CC(C)CC(C)CC(O)CC(C)C (stereo not given)	inactive	inactive	–	inactive	inactive	inactive	inactive	inactive	–
COc1ccccc1NC(=O)CC(C)=O	inactive	inactive	–	–	inactive	inactive	inactive	inactive	inactive
C=C(C)OC(C)=O	inactive	inactive	–	–	inactive	inactive	inactive	inactive	inactive
CCCCOCCOCCOC(C)=O	inactive	inactive	–	–	inactive	inactive	inactive	inactive	inactive
Cn1cnc2c1c(=O)[nH]c(=O)n2C	inactive	inactive	–	inactive	inactive	inactive	inactive	inactive	inactive
CCN(CC)CCOC(=O)c1ccc(N)cc1	inactive	inactive	inactive	–	inactive	inactive	inactive	inactive	–
CCN1CCCC1=O	inactive	inactive	–	–	inactive	inactive	inactive	inactive	inactive
NC(=O)NO	inactive	inactive	inactive	–	inactive	inactive	inactive	inactive	–
COCC(C)N (stereo not given)	inactive	inactive	–	inactive	inactive	inactive	inactive	inactive	inactive
c1ccc2[nH]c(-c3cscn3)nc2c1	inactive	inactive	–	inactive	inactive	inactive	inactive	inactive	–
COc1ccccc1O	inactive	inactive	–	inactive	inactive	inactive	inactive	inactive	inactive
CCCCCCCCCCCCCCCCCC(=O)OCC(O)CO (stereo not given)	inactive	inactive	–	–	inactive	inactive	inactive	inactive	inactive
O=C1CCCCCN1	inactive	inactive	–	–	inactive	inactive	inactive	inactive	–
COc1ccc(O)cc1	inactive	inactive	–	inactive	inactive	inactive	inactive	inactive	–
